One may read the inhibition as the change of the read-out against control, counted positive when it falls.

Active and inactive are the calls of the source.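 How the source made its calls, unless noted: active means inhibition above 20% together with a positive visual image hit; inconclusive means visual image hit but inhibition not above 20%; inactive means no visual image hit.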

Test [1] can be described thus: inhibitors of TNFa-induced NFkB p65 translocation, primary screen, imaging, HUVEC, MLSMR starter and 10KST1 sets (AID 438).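 Further: compound added about 3h40 before a 20 min TNFalpha stimulation.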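 On inhibition: signal is the nuclear over cytoplasmic p65 intensity ratio per well.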 The settings on record: HUVEC TNFa-induced p65 nuclear translocation; cell count: measured here: nuclei count (cytotoxicity indicator), at 2.08 µM; inhibition: at 2 µM, stronger effect = higher value, 0% TNFa-plus-vehicle, 100% no-TNFa wells.
The nature of test [2]: reduction of polyQ htt aggregates in cells – imaging, exon1htt(103Q)mCFP cells, high-content imaging, primary screen (AID 483;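 active means visual image review flags a hit and inhibition of aggregation exceeds 20%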;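 further: compound exposure lasted 3 days before fixation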;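 on nuclei count: percent of the per-plate median nuclei count of sample wells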). As to conditions: exon1htt(103Q)mCFP cell line, aggregate imaging, at 2 µM; inhibition of aggregation: stronger effect = higher value; nuclei count: measured here: cell count, toxicity.
Test [3] can be described thus: endothelial E-selectin expression blockers – imaging, HUVEC, immunofluorescence, MLSMR starter and 10KST1 sets, primary screen (AID 487;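 active means visually confirmed hit in the image check and inhibition above 20%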;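 on inhibition: signal is fraction of cell area covered by stained E-selectin grains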;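 on nuclei count: 100% = median nuclei count of all wells on the same plate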). As to conditions: HUVEC TNFalpha-induced E-selectin immunofluorescence imaging, at 2 µM; inhibition: stronger effect = higher value; nuclei count: measured here: cell number, toxicity.
For test [4], the target named is Voltage-gated potassium channel subunit beta-2 (Rattus norvegicus) (UniProt P62483). Briefly: inhibitors of rat Kvbeta2 reductase activity – biochemical, NADPH fluorescence, primary screen (AID 622;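 active means fluorescence slope higher than the sample average by over 3 SD, cut at about -0.22 in these data, passing the limit was not always enough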;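 further: slope of raw intensity against log time taken from 70 to 1610 s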). As to conditions: recombinant KvBeta, 4-cyanobenzaldehyde reduction, at 10 µM, stronger effect = higher value.
Test [5] has the same target. Briefly: enhancers of rat Kvbeta2 NADPH turnover – biochemical, NADPH fluorescence, primary screen (AID 623;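 active means NADPH fluorescence slope more negative than the mean of all samples by about 3 SD, 99.7% confidence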;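 further: fluorescence intensity change per second fitted from 20 to 320 s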). The settings on record: Recombinant KvBeta, NADPH fluorescence decrease slope, 10 min; at 10 µM; stronger effect = lower value.
The target in test [6] is Alpha-2C adrenergic receptor (Homo sapiens) (UniProt P18825). Briefly: compounds altering alpha2C-coupled GIRK flux – cell-based, HEK293 alpha2C/GIRK1/2, thallium flux, primary screen (AID 624;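 active means fluorescence slope after compound addition differing from the mean of all screened samples at 99.7% confidence, in either direction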;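 further: slope of fluorescence ratio to pre-addition baseline per second over 15 to 24 s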). The settings on record: thallium flux BTC fluorescence, at 10 µM, actives lie on both sides.
The nature of test [7]: blockers of RIG-like receptor reporter activation – cell-based, Sendai virus stimulus, luciferase, 10K MLSCN set, TLR/RLR signaling modifier project, primary screen (AID 602276;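 active means inhibition at or above 50% at 10 µM; inactive means inhibition below 50%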;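 further: firefly luciferase from ISG56 promoter only with Renilla not read in this screen; 0% = Sendai virus plus DMSO and 100% = medium plus DMSO without virus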). The settings on record: HEK293 RL24 IRF3 luciferase reporter, at 10 µM, stronger effect = higher value. (Reporter assays use an easily measured gene product as a stand-in for the process of interest.)
Test [8] in a line: TLR3 IRF3 reporter activation blockers – cell-based, poly I:C stimulus, luciferase, 10K MLSCN set, primary screen (AID 602277;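 active means inhibition of the reporter signal at or above 50%; inactive means inhibition below 50%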). The settings on record: HEK293-TLR3 RL24 IRF3 luciferase reporter, at 10 µM, stronger effect = higher value.

Voltage-gated potassium channel subunit beta-2 (Rattus norvegicus), sequence (P62483 whole entry, looked up): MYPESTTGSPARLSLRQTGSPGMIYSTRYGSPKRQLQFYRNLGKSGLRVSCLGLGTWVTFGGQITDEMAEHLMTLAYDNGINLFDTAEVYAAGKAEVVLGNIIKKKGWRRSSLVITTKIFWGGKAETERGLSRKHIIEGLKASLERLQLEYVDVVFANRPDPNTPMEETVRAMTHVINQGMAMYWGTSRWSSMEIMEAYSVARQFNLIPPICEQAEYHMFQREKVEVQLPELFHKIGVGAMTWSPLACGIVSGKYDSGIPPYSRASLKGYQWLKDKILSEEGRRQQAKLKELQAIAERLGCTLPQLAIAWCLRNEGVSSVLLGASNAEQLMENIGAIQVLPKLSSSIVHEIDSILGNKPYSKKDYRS
Alpha-2C adrenergic receptor (Homo sapiens), sequence (P18825 whole entry, looked up): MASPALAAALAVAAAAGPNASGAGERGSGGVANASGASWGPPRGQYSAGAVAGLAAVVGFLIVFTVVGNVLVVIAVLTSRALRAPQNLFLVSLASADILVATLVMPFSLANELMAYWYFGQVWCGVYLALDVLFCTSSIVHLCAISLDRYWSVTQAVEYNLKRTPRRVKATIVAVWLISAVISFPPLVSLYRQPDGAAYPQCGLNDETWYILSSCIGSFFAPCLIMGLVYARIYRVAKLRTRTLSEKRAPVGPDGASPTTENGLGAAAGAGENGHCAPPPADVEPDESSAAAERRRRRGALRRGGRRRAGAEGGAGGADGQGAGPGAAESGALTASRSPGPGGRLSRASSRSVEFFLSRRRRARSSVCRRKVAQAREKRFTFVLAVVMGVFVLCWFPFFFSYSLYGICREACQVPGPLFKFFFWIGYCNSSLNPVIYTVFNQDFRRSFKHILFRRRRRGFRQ

With `Cc1nc2cc(C(=O)O)ccc2n1-c1ccc(F)cc1F`, the cell count in test [1] came out at 672. The inhibition was -1.5% (inactive) in test [1], -12.5% (inactive) in test [3], 4.77% (inactive) in test [7] and 27.2% (inactive) in test [8]. Also, the inhibition of aggregation in test [2] is -2.2% (inactive). For the same molecule, the nuclei count was 99.5% in test [2] and 116% in test [3]. Besides, the fluorescence slope in test [4] is -0.527 (inactive). Besides, the NADPH fluorescence slope in test [5] is -4.1e-05 (inactive). For the same molecule, the slope in test [6] is 0.00687 (inactive).

Take `CCCC(=O)Nc1cc(C)c(NC(=O)c2ccccn2)cn1`: the cell count in test [1] amounted to 418. Further, the inhibition in test [1] was 13.7% (inactive); in test [3] it was -10.2% (inactive); in test [7], 4.7% (inactive); in test [8], 11.8% (inactive). The inhibition of aggregation in test [2] was 19.4% (inactive). Moreover, the nuclei count in test [2] amounted to 89.7%; in test [3], 110%. Moreover, in test [4], the fluorescence slope is -0.606 (inactive). Moreover, the NADPH fluorescence slope in test [5] is -5.2e-05 (inactive). Moreover, in test [6], the slope is 0.007 (inactive).

As for `C/C(=N\O)C(=O)NCc1ccccn1`, the cell count in test [1] was 290. Besides, the inhibition is 0.5% (inactive) in test [1], -55.3% (inactive) in test [3], -4.43% (inactive) in test [7] and -25.9% (inactive) in test [8]. For the same molecule, the inhibition of aggregation in test [2] was 4.5% (inactive). The nuclei count in test [2] is 108%; in test [3], 104%. Also, the fluorescence slope in test [4] was -0.431 (inactive). In addition, the NADPH fluorescence slope in test [5] is 1.8e-05 (inactive). For the same molecule, the slope in test [6] is 0.00348 (inactive).

In the case of `N#Cc1nc(-c2ccco2)oc1N1CCN(c2cccc(Cl)c2)CC1`, the cell count in test [1] turned out to be 744. In addition, the inhibition in test [1] was -7.5% (inactive); in test [3], -75.1% (inactive); in test [7], 8.62% (inactive); in test [8], -3.74% (inactive). In addition, in test [2], the inhibition of aggregation is 20.8% (inactive). The nuclei count in test [2] worked out at 123%; in test [3], 109%. Further, in test [4], the fluorescence slope is -0.334 (inactive). Besides, the NADPH fluorescence slope in test [5] was 2.4e-05 (inactive). The slope in test [6] was 0.00657 (inactive).

On to `CCOC(=O)c1cnc(SCC)[nH]c1=O`, for which, in test [1], the cell count was found to be 436. Also, the inhibition is -11.8% (inactive) in test [1], -34.3% (inactive) in test [3], 6.7% (inactive) in test [7] and 27% (inactive) in test [8]. Further, the inhibition of aggregation in test [2] is -0.2% (inactive). In addition, the nuclei count is 118% in test [2] and 117% in test [3]. In addition, the fluorescence slope in test [4] was -0.351 (inactive). In addition, in test [5], the NADPH fluorescence slope is -2.9e-05 (inactive). Besides, in test [6], the slope was 0.00558 (inactive).

Turning to `CCOC(=O)C1CCCN(C(=O)c2ccc(CS(=O)(=O)c3ccc(Br)cc3)o2)C1` (centres undefined), the cell count in test [1] was determined as 509. In addition, the inhibition in test [1] was -3% (inactive); in test [3] it was -61.3% (inactive); in test [7], 4.84% (inactive); in test [8], 25.8% (inactive). For the same molecule, the inhibition of aggregation in test [2] is -0.5% (inactive). Also, the nuclei count is 108% in test [2] and 111% in test [3]. In test [4], the fluorescence slope was -0.422 (inactive). In addition, the NADPH fluorescence slope in test [5] is -7.7e-05 (inactive). For the same molecule, in test [6], the slope was 0.00523 (inactive).

As for `O=C(COC(=O)CCC(=O)c1cccs1)NCc1ccco1`, the cell count in test [1] stood at 469. Besides, the inhibition in test [1] is -20.9% (inactive); in test [3] it was -16.1% (inactive); in test [7] it was 18% (inactive); in test [8], 25.1% (inactive). For the same molecule, the inhibition of aggregation in test [2] is 1.1% (inactive). The nuclei count in test [2] stood at 101%; in test [3] it was 86.1%. In addition, the fluorescence slope in test [4] is -0.332 (inactive). For the same molecule, in test [5], the NADPH fluorescence slope was -5.5e-05 (inactive). The slope in test [6] was 0.00705 (inactive).

For `CCOC(=O)Cc1nnc(NC(=O)c2ncn[nH]2)s1`, in test [1], the cell count came out at 343. Also, the inhibition in test [1] was 0.2% (inactive); in test [3] it was -5.5% (inactive); in test [7], -0.284% (inactive); in test [8], 5.11% (inactive). The inhibition of aggregation in test [2] was -4.6% (inactive). Moreover, the nuclei count is 99.8% in test [2] and 119% in test [3]. In addition, the fluorescence slope in test [4] is -0.438 (inactive). For the same molecule, in test [5], the NADPH fluorescence slope was -5.2e-05 (inactive). The slope in test [6] was 0.00725 (inactive).

On to `CCCCCc1c(C)nc(SCC(=O)O)[nH]c1=O`, for which the cell count in test [1] was 611. In addition, the inhibition is -5.4% (inactive) in test [1], -31.8% (inactive) in test [3], -8.6% (inactive) in test [7] and -1.36% (inactive) in test [8]. In test [2], the inhibition of aggregation is 12.9% (inactive). In addition, the nuclei count is 97.3% in test [2] and 106% in test [3]. Also, the fluorescence slope in test [4] was -0.539 (inactive). The NADPH fluorescence slope in test [5] is 3.4e-05 (inactive). For the same molecule, in test [6], the slope is 0.00694 (inactive).

These data come from PubChem BioAssay.
